Experimental data published in PubChem BioAssay (NCATS).
Inconclusive results are not listed. Where a call stands in place of a potency, no number is given. Activity calls are given as the source filed them. Unless noted, the call rests on the fitted dose curve; in most records, active means well fitted curve in the direction sought with a large enough effect; inconclusive means small, poorly fitted or top-dose-only effect, or another doubt; inactive means no such curve, though single readings can be large; an effect the other way counts as inactive or inconclusive.

What was measured:
[1] = biological target: Nicotinamide N-methyltransferase (Homo sapiens) (UniProt P40261); assay: Confirmatory Screen for Target Class Profiling of Small Molecule Inhibitors of Methyltransferases (AID 1745852); conditions: MTase-Glo luminescence, SAH detection, recombinant enzyme; measured here: NNMT max response; stronger effect = lower value
[2] = biological target: Phenylethanolamine N-methyltransferase (Homo sapiens) (UniProt P11086); assay: as above; conditions: MTase-Glo luminescence, SAH detection, recombinant enzyme; measured here: PNMT max response; stronger effect = lower value
[3] = biological target: Metallo-beta-lactamase type 2 (Klebsiella pneumoniae) (UniProt C7C422); assay: qHTS to identify inhibitors of the New Delhi Metallo-beta-lactamase (NDM): assay validation screen against the NCATS LOPAC Collection (AID 1794843);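 further: nitrocefin turnover by NDM-1 measured as 485 nm absorbance at plateau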
In short: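 Enzyme 2 nM final, 50 mM HEPES pH 7.0, 1 uM ZnSO4, 0.01% Tween20; cpds in DMSO, preincub w/ enzyme; + nitrocefin (50 uM stock); A485 at plateau; no-enzyme column as blank.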

[4] = biological target: Glutathione peroxidase 1 (Homo sapiens) (UniProt P07203); assay: Primary qHTS Assay for Inhibitors of Recombinant Selenoprotein Glutathione Peroxidase 1 (GPX1) (AID 1845191); further: nearly all actives have a fitted effect of over 65% in size
In short: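 GR-coupled readout: NADPH consumption tracked by fluorescence, ex 340/em 450 nm, at t=0 and after 15 min at RT. Final mix 10 nM GPX1, 1 mM GSH, 0.5 mM CHP, 0.5 mM NADPH, 100 nM GR, 0.01% BSA, following 30 min enzyme–compound preincubation.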

[5] = biological target: Phospholipid hydroperoxide glutathione peroxidase GPX4 (Homo sapiens) (UniProt P36969); assay: Primary qHTS Assay for Inhibitors of Recombinant Selenoprotein Glutathione Peroxidase 4 (GPX4) (AID 1845192); further: nearly all actives have a fitted effect of over 65% in size
In short: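 Steps: GPX4 plus compound, 30 min RT; add GR/GSH/NADPH master mix; start with cumene hydroperoxide; read 340/450 nm fluorescence at 0 and 15 min. Finals were 200 nM GPX4, 1 mM GSH, 0.5 mM CHP, 0.5 mM NADPH, 100 nM GR.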

[6] = NCATS anti-infectives library activity on HEK293 viability as a counter-qHTS vs the C. elegans viability qHTS (AID 1745854)
In short: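 CellTiter-Glo luminescence, read on a CCD imager, scored viability of HEK293 cells after 24 hr compound exposure at 37C. Library tested in several concentrations, 1:5 steps, up to 41.7 uM; digitonin served as control.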

[7] = NCATS anti-infectives library activity on the primary C. elegans qHTS viability assay (AID 1745855; calls by dose curve); conditions: C. elegans worm area imaging, day 7; at 41.8 µM (top of the series) unless noted
In short: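 Titration-based screen in worms: eggs hatched overnight in M9, L1 larvae fed TOP10 capsules in S medium with compound, incubated 21 °C for 7 days; fluorescent objects gated by size and intensity at days 0, 3 and 7.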

Sequence of Metallo-beta-lactamase type 2 (Klebsiella pneumoniae) (C7C422 whole entry, looked up): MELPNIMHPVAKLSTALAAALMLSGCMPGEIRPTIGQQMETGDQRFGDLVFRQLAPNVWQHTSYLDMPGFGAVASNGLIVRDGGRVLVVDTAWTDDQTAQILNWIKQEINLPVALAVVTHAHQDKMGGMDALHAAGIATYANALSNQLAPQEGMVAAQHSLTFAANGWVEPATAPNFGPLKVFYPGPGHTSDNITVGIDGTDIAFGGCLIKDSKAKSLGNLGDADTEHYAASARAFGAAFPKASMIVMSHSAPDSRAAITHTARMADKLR
Sequence of Glutathione peroxidase 1 (Homo sapiens) (P07203 whole entry, looked up): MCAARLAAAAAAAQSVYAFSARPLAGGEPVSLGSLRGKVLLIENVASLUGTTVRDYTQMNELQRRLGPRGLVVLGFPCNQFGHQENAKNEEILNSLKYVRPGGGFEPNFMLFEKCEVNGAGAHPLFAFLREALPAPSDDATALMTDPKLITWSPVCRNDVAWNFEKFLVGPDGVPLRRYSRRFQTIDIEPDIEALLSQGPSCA
Sequence of Nicotinamide N-methyltransferase (Homo sapiens) (P40261 whole entry, looked up): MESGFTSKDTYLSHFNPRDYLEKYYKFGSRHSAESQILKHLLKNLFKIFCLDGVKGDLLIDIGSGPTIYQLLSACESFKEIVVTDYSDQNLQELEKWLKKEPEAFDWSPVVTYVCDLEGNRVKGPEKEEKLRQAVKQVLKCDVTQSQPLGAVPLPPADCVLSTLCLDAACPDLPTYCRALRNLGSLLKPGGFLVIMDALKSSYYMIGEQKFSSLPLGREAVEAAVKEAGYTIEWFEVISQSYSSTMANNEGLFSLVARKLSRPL
Sequence of Phospholipid hydroperoxide glutathione peroxidase GPX4 (Homo sapiens) (P36969 whole entry, looked up): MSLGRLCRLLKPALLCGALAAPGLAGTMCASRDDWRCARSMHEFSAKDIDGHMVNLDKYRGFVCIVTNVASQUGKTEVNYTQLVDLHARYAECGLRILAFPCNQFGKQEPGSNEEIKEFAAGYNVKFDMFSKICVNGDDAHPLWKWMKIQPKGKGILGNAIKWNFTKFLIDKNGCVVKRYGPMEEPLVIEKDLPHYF
Sequence of Phenylethanolamine N-methyltransferase (Homo sapiens) (P11086 whole entry, looked up): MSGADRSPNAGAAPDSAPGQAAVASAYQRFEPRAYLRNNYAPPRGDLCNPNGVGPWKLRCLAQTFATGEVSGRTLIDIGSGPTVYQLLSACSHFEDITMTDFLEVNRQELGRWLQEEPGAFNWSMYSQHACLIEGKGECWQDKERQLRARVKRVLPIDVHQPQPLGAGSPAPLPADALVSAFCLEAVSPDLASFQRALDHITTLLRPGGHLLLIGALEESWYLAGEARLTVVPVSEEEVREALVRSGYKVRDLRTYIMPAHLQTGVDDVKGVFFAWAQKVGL

Compound | activity [1] [%] | activity [2] [%] | Potency [3] | Potency [4] | Potency [5] | outcome [6] | outcome [7]
CCN(CC)CCCCCCCCOC(=O)c1cc(OC)c(OC)c(OC)c1 | -0.607 | 0.819 | inactive | inactive | inactive | – | –
N#C/C(=C\c1ccc(O)c(O)c1)C(=O)NCCCNC(=O)/C(C#N)=C/c1ccc(O)c(O)c1 | -44.4 | -72.8 | inactive | inactive | inactive | – | –
CCN1C(=O)C=CC1=O | – | – | inactive | inactive | inactive | inactive | inactive [at 83.3 µM]
NS(=O)(=O)c1cccc2c1c([N+](=O)[O-])cc1nc(O)c(O)nc12 | -6.69 | 1.61 | inactive | inactive | inactive | – | –
CC1CCN=C(N)S1 (centres undefined) | -17.8 | -0.769 | inactive | inactive | inactive | – | –
CNCCc1cnc(CCC(c2ccccc2)c2ccccc2)[nH]1 | -32.7 | -3.25 | – | inactive | inactive | – | –
Nc1ccc2c3c(cccc13)C(=O)NC2=O | -4.84 | 2.54 | inactive | inactive | inactive | – | –
C=CCN1CCc2c(cc(O)c(O)c2Cl)C(c2ccccc2)C1 (centres undefined) | -9.01 | 8.41 | inactive | inactive | inactive | – | –
Clc1nccc2c1ccc1ccccc12 | -11.8 | -6.62 | inactive | inactive | inactive | – | –
CC[C@@H]1Cc2cc(O)ccc2C2=C1c1ccc(O)cc1C[C@H]2CC | -26.8 | -50.4 | inactive | inactive | inactive | – | –
C[C@@]1(C2CCCC2)Cc2cc(OCC(=O)O)c(Cl)c(Cl)c2C1=O | -45.2 | 5.32 | inactive | inactive | inactive | – | –
O=C(O)Cc1ccc(O)c(O)c1 | 0.212 | 4.32 | inactive | inactive | inactive | – | –
COc1cc(/C=C(\C#N)C(=O)c2ccc(O)c(O)c2)cc(I)c1O | -5.85 | 1.08 | inactive | inactive | inactive | – | –
NC/C=C\C(=O)O | -7.89 | 2.22 | inactive | inactive | inactive | – | –
CCCc1c(OCCCOc2ccc(OCC(=O)O)cc2)ccc(C(C)=O)c1O | -16.7 | 0.821 | inactive | inactive | inactive | – | –
C[C@](Cc1ccc(O)c(O)c1)(NN)C(=O)O | -8.36 | 2.39 | inactive | inactive | inactive | – | –
